The supplement of paper PMC10498489
About 330 (14%) of roughly 2,300 compounds showed activity.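 How the source made its calls: active = median modified Z-score above 1.96; inactive = 1.96 or below.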 Only a sample is shown.

The molecules below were run on HepG2 Srxn1-GFP reporter cells (+30 nM CDDO-Me) (assay: Srxn1-GFP intensity median modified Z-score relative to plate median; higher = stronger NRF2 / oxidative stress reporter activation, active = hit call of the paper). Details: 10 µM; exposure time: 24h.
Procedure, shortened: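 Each value is the replicate median of a per-plate modified Z-score for GFP intensity in HepG2 Srxn1-GFP BAC reporter cells. The cells (20,000 per well, 96-well plates, three replicate plates) received compound at 10 μM together with an NRF2 activator at 30 nM for 24 h, in ≤0.1% DMSO. Cytoplasmic GFP was quantified per cell from confocal images of formaldehyde-fixed, Hoechst-stained cells, leaving out images with fewer than 100 cells, and scaling used 1.4826 × median absolute deviation.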
In the case of `CC(NS(=O)(=O)c1cccc(Cl)c1)C1CCCO1` (configuration not stated), the “Srxn1-GFP intensity median modified Z-score” value is reported as 1.74 (inactive).
In the case of `Cn1c(O)cc(-c2ccccc2)c1O` [euspeclibcmpd796], the “Srxn1-GFP intensity median modified Z-score” value is reported as -0.502 (inactive).
`CC12CCC(=O)CC1=CCC1C2[C@@H](O)CC2(C)C1CC[C@]2(O)C(=O)COP(=O)(O)O` (some centres not stated) [euspeclibcmpd153] was tested, and the “Srxn1-GFP intensity median modified Z-score” value was -0.722 (inactive).
For `CC1(C)SC2C(NC(=O)C(C(=O)O)c3ccccc3)C(=O)N2C1C(=O)O` (configuration not stated) [euspeclibcmpd2333], the “Srxn1-GFP intensity median modified Z-score” value was 0.114 (inactive).
`CN(C)CC/C=C1\c2ccccc2Sc2ccc(Cl)cc21` [euspeclibcmpd538] was tested, and the “Srxn1-GFP intensity median modified Z-score” value was -1.04 (inactive).
With `COc1cc(-c2coc3cc(OCc4ccccc4)c(OC)c(O)c3c2=O)cc(OCc2ccccc2)c1OC` [euspeclibcmpd1942] the “Srxn1-GFP intensity median modified Z-score” value was -0.32 (inactive).
`O=C(O)C=Cc1ccc(O)c(O)c1` [euspeclibcmpd1336] was tested, and the “Srxn1-GFP intensity median modified Z-score” value was -0.408 (inactive).
With `COc1cc2c(cc1OC)C1C(=O)c3ccc4c(c3O[C@@H]1CO2)C=CC(C)(C)O4` (stereo partly drawn) [euspeclibcmpd1734] the “Srxn1-GFP intensity median modified Z-score” value was 12.7 (active).
`Cc1ccc(C)c(N2C(=O)c3ccc(C(=O)OCC(=O)N4CCc5ccccc54)cc3C2=O)c1` was tested, and the “Srxn1-GFP intensity median modified Z-score” value was 1.06 (inactive).
For `Cc1cc(=N)c2ccccc2n1CCCCCCCCCCn1c(C)cc(=N)c2ccccc21` [euspeclibcmpd1012], the “Srxn1-GFP intensity median modified Z-score” value was 10 (active).
For `CC(=O)N1CCN(c2ccc(OCC3CO[C@](Cn4ccnc4)(c4ccc(Cl)cc4Cl)O3)cc2)CC1` (some centres not stated) [euspeclibcmpd169], the “Srxn1-GFP intensity median modified Z-score” value was 0.674 (inactive).
For `CC=CC1=C(C(=O)O)N2C(=O)C(NC(=O)C(N)c3ccc(O)cc3)C2SC1` (configuration not stated) [euspeclibcmpd754], the “Srxn1-GFP intensity median modified Z-score” value was 0.0492 (inactive).
In the case of `COc1ccc(C(=O)CC(=O)O)c2c1C=CC(C)(C)O2` [euspeclibcmpd1976], the “Srxn1-GFP intensity median modified Z-score” value is reported as -0.441 (inactive).
In the case of `CN1CCC(c2c3ccccc3cc(=O)c3sccc23)CC1` [euspeclibcmpd331], the “Srxn1-GFP intensity median modified Z-score” value is reported as 0.863 (inactive).
For `CC12CCC(=O)N1C(C(=O)NCCCNS(C)(=O)=O)CS2` (configuration not stated), the “Srxn1-GFP intensity median modified Z-score” value was 2.02 (active).
In the case of `COc1ccc2cc3[n+](cc2c1OC)CCc1cc2c(cc1-3)OCO2` [euspeclibcmpd1051], the “Srxn1-GFP intensity median modified Z-score” value is reported as 6.03 (active).
In the case of `NC(=O)C1CCCN(Cc2cccc(CNc3ncc(F)cn3)c2)C1` (configuration not stated), the “Srxn1-GFP intensity median modified Z-score” value is reported as 1.1 (inactive).
In the case of `CO[C@@H]1[C@@H](OC(N)=O)[C@@H](O)[C@H](Oc2ccc3c(=O)c(NC(=O)c4ccc(O)c(CC=C(C)C)c4)c(O)oc3c2C)OC1(C)C` [euspeclibcmpd2334], the “Srxn1-GFP intensity median modified Z-score” value is reported as -0.255 (inactive).
In the case of `COc1cc2[nH]c(N(C)CCCNC(=O)C3CCCO3)nc(=N)c2cc1OC` (configuration not stated) [euspeclibcmpd2275], the “Srxn1-GFP intensity median modified Z-score” value is reported as -0.081 (inactive).
`Clc1ccc(COC(Cn2ccnc2)c2ccc(Cl)cc2Cl)cc1` (configuration not stated) [euspeclibcmpd413] was tested, and the “Srxn1-GFP intensity median modified Z-score” value was 15.1 (active).
`CC(C)C(NC(=O)[C@H](CC(=O)O)NC(=O)[C@H](CCCCN)NC(=O)[C@@H](N)CCCN=C(N)N)C(=O)N[C@@H](Cc1ccc(O)cc1)C(=O)O` (some centres not stated) [euspeclibcmpd1282] was tested, and the “Srxn1-GFP intensity median modified Z-score” value was -0.1 (inactive).
In the case of `C[C@]12C=CC(=O)CC1=CCC1C2[C@@H](O)C[C@@]2(C)C1CC[C@]2(O)C(=O)COC(=O)CCC(=O)O` (some centres not stated) [euspeclibcmpd794], the “Srxn1-GFP intensity median modified Z-score” value is reported as 0.608 (inactive).
In the case of `CCCSc1ccc2[nH]c(=NC(=O)OC)[nH]c2c1` [euspeclibcmpd630], the “Srxn1-GFP intensity median modified Z-score” value is reported as 3.71 (active).
With `O=C(O)C1CC(=O)C(O)C(O)C1` (configuration not stated) [euspeclibcmpd2407] the “Srxn1-GFP intensity median modified Z-score” value was -0.321 (inactive).
`Cc1cc(O)c(C)c(O)c1C(=O)O` [euspeclibcmpd2002] was tested, and the “Srxn1-GFP intensity median modified Z-score” value was -0.247 (inactive).
With `CCC(C)(C)c1ccc(CC(C)CN2C[C@@H](C)O[C@@H](C)C2)cc1` (stereo partly drawn) [euspeclibcmpd489] the “Srxn1-GFP intensity median modified Z-score” value was 1.75 (inactive).
For `C[C@@H]1CC2C3CC(F)=C4CC(=O)C=C[C@]4(C)[C@@]3(F)[C@@H](O)C[C@]2(C)[C@@]1(O)C(=O)CO` (some centres not stated) [euspeclibcmpd415], the “Srxn1-GFP intensity median modified Z-score” value was -0.177 (inactive).
In the case of `CNC(CC(=O)O)C(=O)O` (configuration not stated) [euspeclibcmpd1746], the “Srxn1-GFP intensity median modified Z-score” value is reported as -0.42 (inactive).
With `O=c1n(CCCN2CCN(c3cccc(Cl)c3)CC2)nc2ccccn12` [euspeclibcmpd533] the “Srxn1-GFP intensity median modified Z-score” value was 0 (inactive).
In the case of `CC1(C)C2CC[C@]3(C)C(C(=O)C=C4C5C[C@@](C)(C(=O)O)CC[C@]5(C)CC[C@]43C)[C@@]2(C)CC[C@@H]1O` (some centres not stated) [euspeclibcmpd1147], the “Srxn1-GFP intensity median modified Z-score” value is reported as -1.35 (inactive).
In the case of `CC(C)CCCC(C)[C@H]1CCC2C3CC=C4C[C@@H](O)CC[C@]4(C)C3CC[C@@]21C` (stereo partly drawn) [euspeclibcmpd354], the “Srxn1-GFP intensity median modified Z-score” value is reported as 0.396 (inactive).
With `CC(=O)OCC(=O)[C@@]1(O)CCC2C3CC=C4CC(=O)C=C[C@]4(C)[C@@]3(F)[C@@H](O)C[C@@]21C` (stereo partly drawn) [euspeclibcmpd2402] the “Srxn1-GFP intensity median modified Z-score” value was -0.201 (inactive).
`COc1cc(=NS(=O)(=O)c2ccc(N)cc2)[nH]cn1` [euspeclibcmpd400] was tested, and the “Srxn1-GFP intensity median modified Z-score” value was -0.55 (inactive).
With `Cc1cccc(Nc2ccccc2C(=O)OCC#N)c1C` the “Srxn1-GFP intensity median modified Z-score” value was 0.491 (inactive).
For `COc1cc(OC)c2c(=O)c(OC)c(-c3ccccc3)oc2c1` [euspeclibcmpd1625], the “Srxn1-GFP intensity median modified Z-score” value was 1.58 (inactive).
In the case of `C[C@@H]1CC2C3CC=C4CC(=O)C=C[C@]4(C)[C@@]3(F)[C@@H](O)C[C@]2(C)[C@@]1(O)C(=O)COP(=O)(O)O` (some centres not stated) [euspeclibcmpd2420], the “Srxn1-GFP intensity median modified Z-score” value is reported as -0.794 (inactive).
In the case of `Cc1cc(=O)oc2cc(O)c(O)cc12` [euspeclibcmpd1370], the “Srxn1-GFP intensity median modified Z-score” value is reported as -0.517 (inactive).
With `NC(=O)N/N=C/c1ccc([N+](=O)[O-])o1` [euspeclibcmpd210] the “Srxn1-GFP intensity median modified Z-score” value was 10.3 (active).
In the case of `C[C@]12CCC3c4ccc(OS(=O)(=O)O)cc4CCC3C1CCC2=O` (some centres not stated) [euspeclibcmpd707], the “Srxn1-GFP intensity median modified Z-score” value is reported as -0.429 (inactive).
For `CN1CCN2c3ccccc3Cc3ccccc3C2C1` (configuration not stated) [euspeclibcmpd961], the “Srxn1-GFP intensity median modified Z-score” value was 0.112 (inactive).
In the case of `NCc1ccccc1CC(=O)NC1C(=O)N2C(C(=O)O)=C(CSc3nnnn3CC(=O)O)CSC12` (configuration not stated) [euspeclibcmpd506], the “Srxn1-GFP intensity median modified Z-score” value is reported as -0.382 (inactive).
With `CC[C@@H]1OC(=O)C[C@@H](O)[C@H](C)[C@@H](O[C@@H]2O[C@H](C)[C@@H](O)[C@H](N(C)C)[C@H]2O)[C@@H](CCN2C[C@H](C)C[C@H](C)C2)CC(C)C(=O)/C=C/C(C)=C\C1CO[C@@H]1O[C@H](C)[C@@H](O)[C@@H](OC)[C@H]1OC` (some centres not stated) [euspeclibcmpd704] the “Srxn1-GFP intensity median modified Z-score” value was 0.22 (inactive).
`Cc1cc(=O)n(-c2ccccc2)[nH]1` [euspeclibcmpd1143] was tested, and the “Srxn1-GFP intensity median modified Z-score” value was -0.434 (inactive).
For `O=C(O)C1=CC(=C(c2ccc(O)c(C(=O)O)c2)c2ccc(O)c(C(=O)O)c2)C=CC1=O` [euspeclibcmpd1741], the “Srxn1-GFP intensity median modified Z-score” value was -0.835 (inactive).
For `CC=C(c1ccc(O)cc1)C(CC)c1ccc(O)cc1` (stereo not drawn) [euspeclibcmpd93], the “Srxn1-GFP intensity median modified Z-score” value was 0.179 (inactive).
For `CC(C)CCCC(C)C1CCC2C3CC[C@H]4C[C@@H](O)CC[C@]4(C)C3CC[C@]12C` (some centres not stated) [euspeclibcmpd2135], the “Srxn1-GFP intensity median modified Z-score” value was 0.00623 (inactive).
For `CCCOc1ccc(C(=O)OCCN(CC)CC)cc1N` [euspeclibcmpd842], the “Srxn1-GFP intensity median modified Z-score” value was -0.601 (inactive).
For `COc1cc(C(=O)N2CCOCC2)cc(OC)c1OC` [euspeclibcmpd666], the “Srxn1-GFP intensity median modified Z-score” value was 0.129 (inactive).
With `CNC(Cc1ccccc1)C(=O)O` (configuration not stated) the “Srxn1-GFP intensity median modified Z-score” value was 1.21 (inactive).
For `COc1ccc2c(c1)O[C@@H]1COc3cc(OC)c(OC)cc3C1C2=O` (stereo partly drawn) [euspeclibcmpd1700], the “Srxn1-GFP intensity median modified Z-score” value was 22.8 (active).
With `CC1(C)O[C@@H]2CC3C4CC=C5CC(=O)C=C[C@]5(C)C4[C@@H](O)C[C@]3(C)[C@]2(C(=O)CO)O1` (some centres not stated) [euspeclibcmpd859] the “Srxn1-GFP intensity median modified Z-score” value was -0.247 (inactive).
With `CCCCCCCCCCCCCCCC(=O)O[C@@H]1[C@@H](O)[C@@H](O)[C@H]([C@H](NC(=O)C2C[C@@H](CCC)CN2C)[C@H](C)Cl)O[C@@H]1SC` (some centres not stated) [euspeclibcmpd1310] the “Srxn1-GFP intensity median modified Z-score” value was 0.0886 (inactive).
In the case of `COc1c(CC(=O)c2cc3c(cc2O)OC(C)(C)C(O)C3)ccc2c1C=CC(C)(C)O2` (configuration not stated) [euspeclibcmpd1608], the “Srxn1-GFP intensity median modified Z-score” value is reported as 7.77 (active).
In the case of `C=CC1=C(C(=O)O)N2C(=O)C(NC(=O)C(=NO)c3csc(=N)[nH]3)C2SC1` (configuration not stated) [euspeclibcmpd718], the “Srxn1-GFP intensity median modified Z-score” value is reported as -0.455 (inactive).
`CCCC(C(N)=O)c1ccccc1` (configuration not stated) was tested, and the “Srxn1-GFP intensity median modified Z-score” value was 1.53 (inactive).
`CO[C@H]1CC(O[C@@H]2/C(C)=C/C[C@@H]3C[C@@H](C[C@]4(CC[C@H](C)[C@@H](C5CCCCC5)O4)O3)OC(=O)C3=CC(C)C(=NO)C4OC/C(=C\C=C\[C@@H]2C)[C@@]34O)O[C@@H](C)C1O` (some centres not stated) [euspeclibcmpd601] was tested, and the “Srxn1-GFP intensity median modified Z-score” value was 8.72 (active).
In the case of `Cc1ccccc1-n1cnnc1SCC(=O)c1ccc2c(c1)OCCO2`, the “Srxn1-GFP intensity median modified Z-score” value is reported as 1.22 (inactive).
In the case of `CC(=O)OCC(=O)[C@@]1(O)[C@H](OC(C)=O)CC2C3CC=C4CC(=O)C=C[C@]4(C)[C@@]3(F)[C@@H](O)C[C@@]21C` (some centres not stated) [euspeclibcmpd1284], the “Srxn1-GFP intensity median modified Z-score” value is reported as -0.169 (inactive).
For `O=C(/C=C/c1ccccc1)c1ccc(O)cc1`, the “Srxn1-GFP intensity median modified Z-score” value was 4.36 (active).
With `COC(=O)C[C@H]1C(C)(C)[C@@H](OC(C)=O)C2CC3C4CC(=O)O[C@@H](c5ccoc5)[C@]4(C)CCC3[C@@]1(C)C2=O` (some centres not stated) [euspeclibcmpd1596] the “Srxn1-GFP intensity median modified Z-score” value was 1.31 (inactive).
With `CON` [euspeclibcmpd1358] the “Srxn1-GFP intensity median modified Z-score” value was -0.128 (inactive).
In the case of `COC(=O)c1c(C)c2c(c(C)c1O)OC(=O)c1c(C)c(Cl)c(O)c(Cl)c1O2` [euspeclibcmpd1600], the “Srxn1-GFP intensity median modified Z-score” value is reported as 12.9 (active).
In the case of `O=C(/C=C/c1ccccc1)c1ccc(O)cc1` [euspeclibcmpd1718], the “Srxn1-GFP intensity median modified Z-score” value is reported as 12.6 (active).
`CC1(C)CC[C@]2(C(=O)O)CC[C@]3(C)C(=CCC4[C@@]5(C)CC[C@H](O)[C@@](C)(CO)C5CC[C@]43C)C2C1` (some centres not stated) [euspeclibcmpd1554] was tested, and the “Srxn1-GFP intensity median modified Z-score” value was -0.176 (inactive).
`CNS(=O)(=O)Cc1ccc2[nH]cc(CCN(C)C)c2c1` [euspeclibcmpd759] was tested, and the “Srxn1-GFP intensity median modified Z-score” value was -0.145 (inactive).
With `CCN(C(=O)COC(=O)C1=NNC(=O)CC1)C1CCS(=O)(=O)C1` (configuration not stated) the “Srxn1-GFP intensity median modified Z-score” value was 1.01 (inactive).
With `NCCCC(N)CC(=O)NCC1NC(=O)C(CO)NC(=O)C(N)CNC(=O)C(C2CCN=C(N)N2)NC(=O)C(C=NC(N)=O)NC1=O` (configuration not stated) [euspeclibcmpd1312] the “Srxn1-GFP intensity median modified Z-score” value was 0 (inactive).
